Data published in PubChem BioAssay (Tox21).
Records with an inconclusive call do not appear. The source made the active and inactive calls. Calls follow the shape of the dose curve; as a rule, active = well fitted cell-killing curve with a large enough effect in the repeat runs; inconclusive = weak or mixed curves, or effect the other way; inactive = flat fitted curve, though single readings scatter.
% is scaled to controls: 0 for no effect and ±100 for the full control effect.

Experiment: qHTS assay to identify small molecule agonists of the TGF-beta/Smad signaling pathway - cell viability counter screen (AID 1346829); also: top concentration of the series differs between compounds; nearly all actives have a fitted effect of over 45% in size
Conditions: SBE-bla HEK293T viability, CellTiter-Glo luminescence, 5 h; series mostly up to 76.8 µM; activity change, negative = cytotoxicity: at the top concentration
Excerpt: National Center for Advancing Translational Sciences [NCATS]
NIH Chemical Genomics Center [NCGC]
U.S. Environmental Protection Agency [EPA]
National Institutes of Environmental Health Sciences [NIEHS]
National Toxicology Program [NTP]
U.S. Food and Drug Administration [FDA]
Transforming growth factor beta (TGF-beta) superfamily consists of a large number of structurally related dimeric proteins that act as hormones or local mediators in regulating a wide range of biological functions. This superfamily includes TGF-betas themselves, the bone morphogenetic proteins (BMPs) and the activins. These ligands induce oligomerization of serine/threonine receptor kinases and phosphorylate the cytoplasmic signaling molecules of Smad protein family. CellSensor SBE-bla HEK 293T cell line (Life Technologies, Carlsbad, CA), responsive to TGF-beta was used to screen Tox21 10K compound library for identification of agonists/antagonists of the Smad signaling pathway. This cell line contains a beta-lactamase reporter gene under control of the Smad binding element (SBE) stably integrated into HEK 293T cells. Also cytotoxicity of the compounds was tested in parallel by measuring the cell viability using CellTiter-Glo assay system in the same wells.
Tox21 Assay Protocol Summary:
SBE-bla HEK 293T cells were dispensed at 4,000/well in 6 uL of assay medium into black wall/clear-bottom 1536-well plates using a Multidrop Combi (ThermoFisher Scientific, Waltham, MA) dispenser. After the assay plates were incubated at 37 C and 5% CO2 for an overnight, 23 nL of compounds dissolved in DMSO, positive controls or DMSO only was transferred to the assay plate by a Pintool station (Kalypsys, San Diego, CA). The assay plates were incubated at 37 C and 5% CO2 for 5 hr. One uL of LiveBLAzer B/G FRET substrate (Life Technologies) was added using a Flying Reagent Dispenser (FRD, Aurora Discovery, San Diego, CA) and the plates were incubated at room temperature for 2 hr. Fluorescence intensity (405 nm excitation, 460 nm and 530 nm emissions) was measured using an Envision plate reader (PerkinElmer, Shelton, CT). For cytotoxicity read, 4 uL of CellTiter-Glo reagent (Promega Corporation, Madison, WI) was added to each well of the assay plates using FRD. After 30min incubation at room temperature, the luminescence intensity was measured using ViewLux plate reader (PerkinElmer).
For `COc1c2occc2c(OC)c2c(=O)cc(C)oc12`, the “activity change, negative = cytotoxicity” value was -5.47% [at 35.3 µM] (inactive).
With `CC1=C(C(=O)O)N2C(=O)[C@@H](NC(=O)[C@H](N)C3=CCC=CC3)[C@H]2SC1` the “activity change, negative = cytotoxicity” value was 23.4% [at 35.3 µM] (inactive).
In the case of `C=C(C)[C@@H]1CC=C(C)CC1`, the “activity change, negative = cytotoxicity” value is reported as 1.96% (inactive).
With `CCCCC1CCC(O)CC1` (stereo not given) the “activity change, negative = cytotoxicity” value was -4.1% (inactive).
With `CCN1CCCC1CN` (stereo not given) the “activity change, negative = cytotoxicity” value was 7.39% [at 35.3 µM] (inactive).
With `O=NN(CCCl)C(=O)NC1CCCCC1` the “activity change, negative = cytotoxicity” value was -19.2% [at 35.3 µM] (inactive).
With `OC[C@H]1O[C@@H](O[C@@H]2[C@@H](CO)O[C@](O)(CO)[C@H]2O)[C@H](O)[C@@H](O)[C@H]1O` the “activity change, negative = cytotoxicity” value was 13.6% [at 35.3 µM] (inactive).
With `O=C=NCC1CCCC(CN=C=O)C1` (stereo not given) the “activity change, negative = cytotoxicity” value was 11.8% (inactive).
For `CCOc1ccccc1OCC1CNCCO1` (stereo not given), the “activity change, negative = cytotoxicity” value was 1.44% [at 35.3 µM] (inactive).
In the case of `C=CC(=O)OCC1CCCO1` (stereo not given), the “activity change, negative = cytotoxicity” value is reported as 3.62% (inactive).
For `Nc1nc(-c2ccccc2)c(Br)c(=O)[nH]1`, the “activity change, negative = cytotoxicity” value was 21.8% [at 35.3 µM] (inactive).
With `CC1OCCC1=O` (stereo not given) the “activity change, negative = cytotoxicity” value was 11.8% (inactive).
In the case of `CCCCCCCCCOC(=O)c1ccccc1C(=O)OCCCCCCCCC`, the “activity change, negative = cytotoxicity” value is reported as -16.4% (inactive).
In the case of `C=CC/C=C/C`, the “activity change, negative = cytotoxicity” value is reported as 1.51% (inactive).
For `CNCCS(=O)(=O)O`, the “activity change, negative = cytotoxicity” value was -2.91% (inactive).
In the case of `CC(=O)O[Si](C)(OC(C)=O)OC(C)=O`, the “activity change, negative = cytotoxicity” value is reported as 3.72% (inactive).
In the case of `CCCCCCCCCCOC(C)=O`, the “activity change, negative = cytotoxicity” value is reported as -0.915% (inactive).
With `CCC(C)OC(C)CC` (stereo not given) the “activity change, negative = cytotoxicity” value was 2.86% (inactive).
In the case of `CCC(=O)Oc1ccc2c(c1)CC[C@@H]1[C@@H]2CC[C@@]2(C)[C@H]1C[C@@H](OC(=O)CC)[C@@H]2OC(=O)CC`, the “activity change, negative = cytotoxicity” value is reported as -12.9% [at 35.3 µM] (inactive).
With `CC(=O)CC(=O)Nc1ccc(C)cc1C` the “activity change, negative = cytotoxicity” value was -0.623% (inactive).
With `OCCN1CCOCC1` the “activity change, negative = cytotoxicity” value was -1.74% (inactive).
In the case of `CCCCCC(C)O` (stereo not given), the “activity change, negative = cytotoxicity” value is reported as -12.2% (inactive).
For `CC(=O)C1C(=O)C=C(C)OC1=O` (stereo not given), the “activity change, negative = cytotoxicity” value was 1.97% (inactive).
For `CO[C@@]1(NC(=O)Cc2cccs2)C(=O)N2C(C(=O)O)=C(COC(N)=O)CS[C@@H]21`, the “activity change, negative = cytotoxicity” value was 1.25% [at 35.3 µM] (inactive).
With `Cc1ccccc1C(N)=O` the “activity change, negative = cytotoxicity” value was 14.5% (inactive).
In the case of `O=C1c2ccccc2C(=O)c2cc(Cl)ccc21`, the activity change, negative = cytotoxicity is reported as 7.07% [at 6.97 µM] (inactive).
For `CC(C)Nc1ccccc1`, the “activity change, negative = cytotoxicity” value was -5.29% (inactive).
For `OC1OCCOC1O` (stereo not given), the “activity change, negative = cytotoxicity” value was 19.9% (inactive).
With `CC1CCc2c(N3CCC(O)CC3)c(F)cc3c(=O)c(C(=O)O)cn1c23` (stereo not given) the “activity change, negative = cytotoxicity” value was 0.254% [at 35.3 µM] (inactive).
In the case of `CC/C(C)=N\O[Si](C)(O/N=C(\C)CC)O/N=C(\C)CC`, the “activity change, negative = cytotoxicity” value is reported as 2.28% (inactive).
With `c1ccc2cnccc2c1` the “activity change, negative = cytotoxicity” value was 2.79% (inactive).
For `Cn1c(=O)c2[nH]c(Br)nc2n(C)c1=O`, the “activity change, negative = cytotoxicity” value was 1.27% [at 35.3 µM] (inactive).
For `CC1(C)CC(OC(=O)CCCCCCCCC(=O)OC2CC(C)(C)NC(C)(C)C2)CC(C)(C)N1`, the activity change, negative = cytotoxicity was 11.9% [at 15.8 µM] (inactive).
In the case of `CC(C)C[C@@H]1[C@H](c2ccccc2)OC(=O)N1CCCN1CCCCCC1`, the “activity change, negative = cytotoxicity” value is reported as 0.147% [at 35.3 µM] (inactive).
For `CC(C)=CCC/C(C)=C/COC=O`, the “activity change, negative = cytotoxicity” value was -1.21% (inactive).
In the case of `C=CCCCC`, the “activity change, negative = cytotoxicity” value is reported as -6.8% (inactive).
In the case of `OCC(O)CN1CCN(c2ccccc2)CC1` (stereo not given), the “activity change, negative = cytotoxicity” value is reported as -0.0416% [at 35.3 µM] (inactive).
For `CCC/C=C(\C=O)CC`, the “activity change, negative = cytotoxicity” value was -6.58% (inactive).
In the case of `COC(=O)/C=C\C(=O)O`, the “activity change, negative = cytotoxicity” value is reported as 4.11% (inactive).
For `COc1ccc2c(c1)c1c3n2CCN(C)C3=NCC1`, the “activity change, negative = cytotoxicity” value was 3.73% [at 35.3 µM] (inactive).
